Results as given in PubChem BioAssay (NCI).
Several values for one entry are separate records, joined by “and”; a condition that tells them apart may be missing. Equal entries are not always repeated. About 79,000 compounds went through this panel and 15% of them were active in at least one assay; those are over-represented in the sample as a whole. Values without a mark were called inactive. Activity calls are given as the source filed them. Cut-off read from the data, not from the text of the source: active = growth inhibition above about 70%; inactive = the rest.

Legend:
[1] = NCI Yeast Anticancer Drug Screen. Data for the rad50 strain (AID 155);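 note: 0% = growth of vehicle-only cultures of the same strain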; conditions: S. cerevisiae rad50 strain growth inhibition, hits give high values; at 50.0 µM unless noted
In short: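 Readout: growth inhibition relative to vehicle-treated cultures. Compound exposure was carried out in a genetically defined yeast strain deficient in DNA damage repair.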

[2] = NCI Yeast Anticancer Drug Screen. Data for the mec2-1 strain (AID 157); conditions: S. cerevisiae mec2-1 strain, hits give high values; at 50.0 µM unless noted
In short: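 Using mec2-1 yeast: add compound, measure growth, express inhibition versus vehicle-treated cultures.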

[3] = NCI Yeast Anticancer Drug Screen. Data for the sgs1 mgt1 strain (AID 161);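 note: 0% = growth of cultures given vehicle only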; conditions: S. cerevisiae sgs1 mgt1 strain, hits give high values; at 50.0 µM unless noted
In short: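 Growth of a repair-deficient yeast mutant was monitored after compound treatment and expressed as inhibition relative to vehicle-treated cultures.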

[4] = NCI Yeast Anticancer Drug Screen. Data for the cln2 rad14 strain (AID 165);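 note: 0% = growth equal to vehicle treated cultures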; conditions: S. cerevisiae cln2 rad14 strain, hits give high values; at 50.0 µM unless noted
In short: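 Yeast strain cln2 rad14, bearing defects in cell cycle control and DNA repair, serves as the test system; values reflect growth inhibition compared with vehicle.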

[5] = NCI Yeast Anticancer Drug Screen. Data for the bub3 strain (AID 167); conditions: S. cerevisiae bub3 mutant strain, hits give high values; at 50.0 µM unless noted
In short: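 Readout: yeast growth inhibition, expressed relative to vehicle-only wells. The test organism is a mutant strain from a panel with lesions in DNA repair or checkpoint genes.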

[6] = NCI Yeast Anticancer Drug Screen. Data for the mlh1 rad18 strain (AID 175); conditions: S. cerevisiae mlh1 rad18 strain growth inhibition, hits give high values; at 50.0 µM unless noted
In short: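 Steps: expose repair-defective yeast to compound; measure growth; express inhibition against vehicle-treated controls.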

Compound	growth inhibition [1]	growth inhibition [2]	growth inhibition [3]	growth inhibition [4]	growth inhibition [5]	growth inhibition [6]
O=C1CN(CCc2ccccc2)CC(=O)N2C(c3ccccc3)CCCN12 (stereo not given)	62.7%	38.5%	65.2%	42.2%	52%	43.4%
CC(C)C1Oc2ccc(Br)cc2C1O (stereo not given)	11.2%	8.15%	2.25%	-13.1%	18.7%	5.6%
CC12CC(=O)OC1(C)C1CCC2C1 (stereo not given)	9.25%	10.3%	-5.25%	-10.7%	-10.2%	9.05%
Nc1nc2c(ncn2-c2ccc(Br)cc2)c(=O)[nH]1	15.2%	-1.6%	20.9%	32.1%	-4.8%	59.8%
NC(N)=Nc1ccc(-c2ccc(N=C(N)N)cc2)cc1	-9.35%	6.4%	0.85%	-22.2%	-24.9%	-7.95%
CCOC(=O)C(Cc1cc(N)c(Oc2ccc(OC)cc2)c(N)c1)NC(C)=O (stereo not given)	-16.1%	-36.9%	-4.65%	14.9%	-9.1%	5.25%
S=C(Nc1ccc2c(c1)oc1ccccc12)c1cccs1	35.1%	16.6%	-36.2%	-7.25%	-9.6%	-4.6%
CC(C)CCCC(C)C1CCC2C3CC4OC45CC(O)CCC5(C)C3CCC12C (stereo not given)	42.4%	18.1%	47.7%	7.3%	-1.1%	29.4%
COc1ccc(C(C)(OC)c2cc(C(C)(C)C)c(O)c(C(C)(C)C)c2)cc1 (stereo not given)	-19.2%	-12.6%	-20.2%	-0.55%	-2.05%	-21.6%
COc1ccc(/C=C2\N=C(N3CCCC(CO)C3)NC2=O)cc1 (stereo not given)	-35.1%	-2.4%	8.3%	1.9%	-3.85%	-34%
CC1=C2CC(C)(C)CC(=O)C2(C)CCC1=O (stereo not given)	4.2%	-6.55%	11.9%	25.6%	-2.85%	27.8%
O=c1c2cc(O)ccc2n2nnc3ccc(NCCNCCO)c1c32	-18.4% and -10.8%	-16.3% and -12.1%	-35.1% and -8.7%	18.1% and 16.9%	8.3% and 1%	-4.7% and 3.1%
C[n+]1c(SCC(=O)O)sc2ccccc21	-28.8% and 1.2%	-46.3% and 10.1%	3.7% and 19.6%	14.9% and 6.5%	-26.6% and 34.2%	5.7% and 22.9%
CC12CCC([C@H](C(O)C3CCCCC3)C1=O)C2(C)C (stereo not given in full)	-2.7%	-16.6%	-12.8%	16.6%	-5.7%	-5.1%
CCC(O)(c1ccccc1)C(O)(CC)c1ccccc1 (stereo not given)	15.8%	8.9%	-2.05%	22.8%	-13%	23.3%
C/C=C/Cc1n[nH]c(=O)c2c(C)[nH]nc12	-13%	-13.4%	-9.55%	-13.8%	-5.85%	-17.9%
O=[N+]([O-])c1cc(Cl)ccc1S(=O)(=O)N1CCCc2cc(Cl)ccc21	66.2%	51.8%	64.8%	62.1%	63.6%	62%
CCCCCCCCCCCCCCCC[N+](C)(C)CC#N	99.4% (active)	99.3% (active)	99.2% (active)	99% (active)	99.2% (active)	99.5% (active)
O=C(Oc1cccc(O)c1)c1ccccc1	-7.25%	11%	-9.15%	-18.8%	19.9%	-6.1%
CCC(O)C(C)(C)[N+](=O)[O-] (stereo not given)	3.35%	-3.25%	-2.6%	-2.05%	-0.8%	0.35%
